# Compounds with a hit are over-represented: about 3% of the library has one in this group of screens.
# Wnt act: Wnt/beta-catenin pathway activation | activation, % at 9.35 µM | actives 1.2% (n = 300,000) | Wnt/beta-catenin reporter cell assay, activator, plate reader; in the data active = activation above about 30%, passing the limit was not always enough; inconclusive = no clear call, values can overlap the other calls;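 also: 0% = neutral control wells and 100% = positive control wells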
# PfHsp90 set2: growth inhibition of yeast expressing Plasmodium Hsp90. inhibition, % at 9.4 µM. S. cerevisiae expressing PfHsp90, BacTiter-Glo ATP, 48 h; yeast lacking PDR1 and PDR3 efflux regulators. actives 0.32% (n = 310,000);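 active = every replicate shows inhibition above about 80%, whatever the replicate mean, limit read from the data; inconclusive = mean inhibition reaches the set limit but some replicate falls short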;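 also: 0% = DMSO neutral controls and 100% = 20 µM radicicol positive controls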
# MITF TRPM1 HTS: activators of MITF-driven TRPM1 promoter activity in SK-MEL-5 cells; SK-MEL-5 TRPM1-promoter luciferase, 24 h; % of positive control, neutral wells = 0; actives 0.75% (n = 300,000); activation, % at 12.5 µM;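 active = mean activation of at least 80% with every replicate also reaching 80%; inconclusive = mean reaches 80% but some replicate falls short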;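 also: 0% = neutral control wells and 100% = parthenolide positive control wells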
# esBAF inh: inhibitors of esBAF chromatin remodeling in mouse ES cells; actives 2% (n = 350,000); reporter increase, % at 12.5 µM; Bmi1-luciferase knock-in reporter, 24 h; 100% = twice the neutral-well signal; AID 602393; in the data active = activation above about 40%; inconclusive = no clear call, values can overlap the other calls;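 also: 0% = median of the plate's neutral control wells and 100% = double that signal; a rise in the Bmi1 reporter signal indicates esBAF inhibition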
# N-glyco inh: blocks N-linked glycosylation in D54 reporter cells. actives 0.23% (n = 360,000). reporter increase, % at 12.5 µM. D54 ERlucT glycosylation luciferase reporter, 24 h; percent of 100 nM tunicamycin response;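 active = mean luciferase reporter signal, scaled so untreated is 0 and the glycosylation-blocking control 100, at or above a set limit in every replicate; inconclusive = mean reaches the limit but not every replicate does; inactive = mean below the limit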;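 also: luciferase carries N-glycosylation sites so blocking glycosylation raises the light; 0% = median of neutral control wells and 100% = median of 100 nM tunicamycin wells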
# Vif imaging: blocks HIV Vif function | actives 0.35% (n = 340,000) | HEK293T cells, Vif self-association by quenched fluorescence, imaging, 24 h | inhibition, % at 7.49 µM; in the data active = inhibition above about 50%, passing the limit was not always enough; inconclusive = no clear call, values can overlap the other calls; inactive = below about 31%
# The depositor's hits bear a star; ? = inconclusive; · = not tested or not shown.
SMILES,Wnt act,PfHsp90 set2,MITF TRPM1 HTS,esBAF inh,N-glyco inh,Vif imaging
CC(=O)c1ccc(OCc2cc(C(=O)N(C)CCOc3ccc(C)cc3)no2)cc1,0,-30,116*,·,-4,-6
CCOc1cc(NC(=S)NCCCN2CCOCC2)c(OCC)cc1NC(=O)c1ccccc1,-1,-4,-6,-5,-1,-5
Cc1cccc(NC(=O)N2CCN(Cc3ccc(Cl)cc3)CC2)c1,0,-5,-13,2,-4,-5
O=C(CCl)NCc1c(Cl)cccc1-n1cccc1,1,3,-25,1,-4,3
COC(=O)[C@@]12C[C@@H](CC(=O)NCC34CC5CC(CC(C5)C3)C4)C(=O)N(Cc3ccccc3)C1=CCC(C)(C)C2,-10,·,·,·,·,·
O=C(c1ccc(-c2ccc([N+](=O)[O-])cc2)o1)N1CCCCC1,75*,15,51,·,-11,-2
CN1C(=O)c2cc(NC(=O)c3ccccc3)ccc2OC[C@@H]2O[C@@H](CC(=O)O)CC[C@@H]21,·,·,·,1,·,·
C(=N\Nc1ncnc2ccccc12)/c1ccccc1,0,-9,65,70*,-5,1
COc1ccc(-c2nc(C#N)c(NCCc3ccccc3)o2)cc1,19,·,66,·,2,1
O=C(COc1ccc2c(c1)OCO2)Nc1ccc(Cl)cn1,18,-18,84*,46*,-2,-5
CCOc1ccc2nc(NC(=O)C3CCN(C(=O)c4ccco4)CC3)sc2c1,21,-39,77,65*,1,2
CCc1c(C(=O)NCCc2cccc(C)c2)[nH]c(C)c1C(C)=O,2,2,10,10,-6,·
CCCCCn1c(-c2ccco2)nc2nc3ccccc3nc21,·,3,0,-4,5,-17
COc1cccc2cc(CC(=O)c3ccc(C)cc3C)c(=O)oc12,14,3,90*,87*,-2,-7
Cc1cc(C)n(C(=O)c2ccccc2[N+](=O)[O-])n1,-2,9,7,·,2,2
Cc1ccc(OCCN2CCOCC2)cc1C,3,6,·,22,1,-2
O=C(NNc1ncc(C(F)(F)F)cc1Cl)c1c(Cl)cccc1Cl,-26,-18,·,-19,18,-3
CCOC(=O)C1(Cc2cccc(F)c2)CCN(Cc2nc(CC)[nH]c2C)CC1,0,-20,5,-5,0,85*
COc1ccc(CN(CCc2ccccc2)Cc2ccccc2)cc1OC,-2,0,-4,-2,-5,-4
CC1=NN(C(N)=S)C(=O)C1N=Nc1ccc(O)cc1 (stereo not given),3,5,3,23,0,5
COc1ccc(NC(=O)c2cc3ccccc3o2)cn1,43*,4,104*,68*,-3,-4
CCC(C)(C)c1nnc(NC(=O)c2ccc([N+](=O)[O-])cc2)s1,4,-2,67,48*,1,·
CCOC(=O)N1CCC(NC(=O)CSCc2nc(-c3ccc(OC)c(OC)c3)oc2C)CC1,3,-1,7,-20,2,-5
O=C(Nc1ccccc1)C1=C[C@H](c2ccc3c(c2)OCO3)C[C@H](OCCCCO)O1,10,44,30,48*,-2,4
C/C(=N\NC(=O)c1c[nH]c2ccccc12)c1ccco1,-1,-43,19,51*,-1,-13
SMILES,Wnt act,PfHsp90 set2,MITF TRPM1 HTS,esBAF inh,N-glyco inh,Vif imaging
COc1ccc(-c2noc(-c3ccc4c(c3)OCO4)n2)cc1,21,-5,87*,·,0,-4
COCCNC(=O)C(=O)N/N=C/c1cccs1,4,-18,23,·,2,-10
Fc1cccc2sc(Nc3nc4cc5c(cc4s3)OCO5)nc12,14,-14,70,96*,-5,-8
Cc1ccc(NC(=O)Nc2ccnc(-c3cccnc3)n2)cc1,55*,0,-3,·,4,-2
COc1cc(Nc2c3c(nc4ccccc24)CCC3)cc(OC)c1OC,-3,-26,-23,-4,49*,-2
O=C(NCCc1c[nH]c2ccccc12)/C(=C\c1ccco1)NC(=O)c1ccco1,-2,14,-11,-5,1,21
CN1C(=O)/C(=N/OC(=O)c2ccccc2)c2ccccc21,·,137*,-18,·,0,-6
